Laboratory results: PubChem BioAssay (NCI)
The panel holds about 83,000 compounds, 20% with a hit somewhere; the sample as a whole holds those more often.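 Each cell line was grown in a 96-well plate and treated with one concentration of compound for 48 hours. Values below 10 were considered active.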 Activity calls are given as the source filed them.

Tests used:
Assay in all cases: NCI-60 one-dose screen, 48 h (100 = growth as untreated, 0 = no growth, -100 = all killed)
Conditions in all cases: 10 µM unless noted
T-47D breast = tested on: T-47D breast
BT-549 breast = tested on: BT-549 breast
MDA-MB-435 melanoma = tested on: MDA-MB-435 melanoma
SW-620 colon = tested on: SW-620 colon
MCF7 breast = tested on: MCF7 breast
HCT-116 colon = tested on: HCT-116 colon
HCC-2998 colon = tested on: HCC-2998 colon
KM12 colon = tested on: KM12 colon

Measured: growth

COc1ccc(-c2nn(-c3ccccc3)cc2/C=C2\SC(=O)NC2=O)cc1
inactive: T-47D breast 85.9% | BT-549 breast 101% | MDA-MB-435 melanoma 108% | SW-620 colon 107% | MCF7 breast 85.2% | HCT-116 colon 95.1% | HCC-2998 colon 109% | KM12 colon 98.1%

CN(C)c1ccc(/C=C(\C#N)c2nc3ccccc3s2)cc1
inactive: T-47D breast 89.4% | BT-549 breast 72.9% | MDA-MB-435 melanoma 89.1% | SW-620 colon 112% | MCF7 breast 89% | HCT-116 colon 96.8% | HCC-2998 colon 106% | KM12 colon 108%

Cc1ccc(NC(=O)c2sc3nc4c(cc3c2N)C(=O)CCC4)cc1C
inactive: T-47D breast 24.1% | BT-549 breast 48.7% | SW-620 colon 18.9% | MCF7 breast 10.7% | HCT-116 colon 28.4% | HCC-2998 colon 27.3% | KM12 colon 19.5%
active: MDA-MB-435 melanoma -55.5%

COc1ccc(C(=O)c2sc3nc4c(cc3c2N)CCCC4)cc1OC
active: MDA-MB-435 melanoma -9.21%
inactive: T-47D breast 15.5% | BT-549 breast 24.1% | SW-620 colon 34.6% | MCF7 breast 27.1% | HCT-116 colon 19.4% | HCC-2998 colon 109% | KM12 colon 26.9%

O=C(/C=C/c1ccc(Cl)cc1)c1ccc(O)c(CN2CCN(c3cc4c(cc3F)c(=O)c(C(=O)O)cn4C3CC3)CC2)c1
inactive: T-47D breast 53.4% | BT-549 breast 46.3% | MDA-MB-435 melanoma 52% | SW-620 colon 47.8% | MCF7 breast 45.6% | HCT-116 colon 12.6% | HCC-2998 colon 59.4% | KM12 colon 59.3%

COc1cc2cc(COc3nccc(-c4ccc(Cl)cc4)n3)c(=O)[nH]c2cc1OC
inactive: T-47D breast 85.5% | BT-549 breast 86.4% | MDA-MB-435 melanoma 65.6% | SW-620 colon 36.5% | MCF7 breast 46.3% | HCT-116 colon 53.4% | HCC-2998 colon 11.7% | KM12 colon 76.2%

O=C1Nc2ccccc2/C1=C/C(=N/c1nnc(-c2ccccc2)s1)c1ccccc1
active: SW-620 colon -5.52% | HCT-116 colon -51.9%
inactive: T-47D breast 73.7% | BT-549 breast 66.4% | MDA-MB-435 melanoma 51.6% | MCF7 breast 36.9% | HCC-2998 colon 104% | KM12 colon 87.7%

COc1ccc(C2c3ccc4ccccc4c3Oc3ncnc(N)c32)cc1 (centres undefined)
active: MDA-MB-435 melanoma 8.46%
inactive: T-47D breast 60.1% | BT-549 breast 88.3% | SW-620 colon 76.8% | MCF7 breast 68.1% | HCT-116 colon 92.9% | HCC-2998 colon 104% | KM12 colon 72.4%

O=C(CNC1C2CC3CC(C2)CC1C3)Sc1nnc2sc3ccccc3n12 (centres undefined)
inactive: T-47D breast 87.2% | BT-549 breast 98% | MDA-MB-435 melanoma 101% | SW-620 colon 94.8% | MCF7 breast 88.7% | HCT-116 colon 93.6% | HCC-2998 colon 113% | KM12 colon 101%

CC(=O)C1=C(O)C=C2Oc3c(C(=O)/C=C/c4ccccc4)c(O)c(C)c(O)c3[C@]2(C)C1=O
inactive: T-47D breast 47.1% | BT-549 breast 49.6% | MDA-MB-435 melanoma 46.3% | SW-620 colon 49.9% | MCF7 breast 44.1% | HCT-116 colon 30.9% | HCC-2998 colon 32.6% | KM12 colon 33.6%

CC/C=C\C[C@H](F)C/C=C1/C(=O)C=C[C@@H]1C/C=C\CCCC(=O)OC
inactive: SW-620 colon 14.3% | MCF7 breast 11.6%
active: T-47D breast 4.66% | BT-549 breast -2.64% | MDA-MB-435 melanoma 0.0777% | HCT-116 colon -54.6% | HCC-2998 colon 9.38% | KM12 colon -27.7%

COc1cc(OC)c(/C=C/S(=O)(=O)Cc2cnc(OC)c(N)c2)c(OC)c1
active: BT-549 breast 8.01% | HCT-116 colon 3.33% | KM12 colon 9.75%
inactive: T-47D breast 15.6% | MDA-MB-435 melanoma 13.4% | SW-620 colon 22.8% | MCF7 breast 11.6% | HCC-2998 colon 17.5%

C=C1C(=O)O[C@H]2[C@H]1CC/C(Cn1cc(Cn3ccc4cc(Cl)ccc43)nn1)=C\CC[C@@]1(C)O[C@@H]21
active: T-47D breast -47.6% | MDA-MB-435 melanoma 1.14% | SW-620 colon -75.7% | MCF7 breast -77.5% | HCT-116 colon -91.5%
inactive: BT-549 breast 22.8% | HCC-2998 colon 39.1% | KM12 colon 52%

COC(=S)SCN(CSC(=S)OC)c1ccc(Cl)cc1
inactive: T-47D breast 70.1% | BT-549 breast 65.8% | MDA-MB-435 melanoma 95.3% | SW-620 colon 99.1% | MCF7 breast 73.5% | HCT-116 colon 79.7% | HCC-2998 colon 100% | KM12 colon 98.2%

CCCCCCCCCCCCCCCCCCNC(=O)[C@H]1CSC(c2ccc(OC)c(F)c2)N1 (some centres undefined)
active: T-47D breast -62.5% | BT-549 breast -60.2% | MDA-MB-435 melanoma -83% | SW-620 colon -60.2% | MCF7 breast -67.9% | HCT-116 colon -72.7% | HCC-2998 colon -57.5% | KM12 colon -50.2%

CN1CCN(c2ccc3nc(-c4ccc5nc(-c6ccc(OCCC(C)(C)C)cc6)[nH]c5c4)[nH]c3c2)CC1
active: MDA-MB-435 melanoma -37.8% | SW-620 colon -82.6% | MCF7 breast -61.3% | HCT-116 colon -95% | HCC-2998 colon -64.6% | KM12 colon -60.6%
inactive: T-47D breast 73.4% | BT-549 breast 72.4%

Cc1cc(N/N=C/c2nc(-c3ccc(Cl)cc3)oc2C)c2cc(Cl)ccc2n1
active: MDA-MB-435 melanoma -29.7% | SW-620 colon -69.3% | MCF7 breast -86.2% | HCT-116 colon -47.1%
inactive: T-47D breast 77% | BT-549 breast 91.2% | HCC-2998 colon 103% | KM12 colon 53.6%

CC[C@H](Nc1nc(N)nc(C)c1C#N)c1nc2cccc(NCc3ccc(C(=O)NO)cc3)c2c(=O)n1-c1ccccc1
active: T-47D breast -8.21% | MDA-MB-435 melanoma -1.57% | SW-620 colon -16.4% | MCF7 breast 5.7% | HCT-116 colon -50.5% | KM12 colon 0.659%
inactive: BT-549 breast 20.9% | HCC-2998 colon 28.3%

CN1CCN(Cc2ccc(NC(=O)c3[nH]ncc3Nc3ncnc4c3CCC4)cc2)CC1
inactive: T-47D breast 32.3% | MDA-MB-435 melanoma 29.6% | MCF7 breast 11.3% | HCC-2998 colon 13.1%
active: BT-549 breast -7.15% | SW-620 colon 7.76% | HCT-116 colon 5.79% | KM12 colon 6.55%

O=C(/C=C/c1cc2ccccc2[nH]c1=O)/C=C/c1cc2ccccc2[nH]c1=O
active: BT-549 breast -45.5% | MDA-MB-435 melanoma -41.6% | SW-620 colon -39.5% | MCF7 breast -42.3% | HCT-116 colon -71.1% | HCC-2998 colon -88.9% | KM12 colon -83.7%
inactive: T-47D breast 15.2%

NC1=CC(=O)C(=O)c2ccccc21
active: MDA-MB-435 melanoma -72.4%
inactive: T-47D breast 56.4% | BT-549 breast 90.4% | SW-620 colon 98.9% | MCF7 breast 86% | HCT-116 colon 63.4% | HCC-2998 colon 95% | KM12 colon 95.7%

CC(=O)C1=C(O)C=C2Oc3c(C(=O)/C=C/c4cc(C(F)(F)F)cc(C(F)(F)F)c4)c(O)c(C)c(O)c3[C@]2(C)C1=O
active: T-47D breast -18.7% | BT-549 breast -29.6% | MDA-MB-435 melanoma -33.9% | SW-620 colon -10.2% | MCF7 breast -42% | HCT-116 colon -30% | HCC-2998 colon -87.4% | KM12 colon -46%

COc1cnc2c(c1)C(=O)c1c-2n(CCCN2CCCC2)c(=O)c2cc([N+](=O)[O-])ccc12
active: MDA-MB-435 melanoma 2.83% | SW-620 colon -19.3% | MCF7 breast 3.81% | HCT-116 colon -67.5% | KM12 colon -33.3%
inactive: T-47D breast 24.5% | BT-549 breast 18.2% | HCC-2998 colon 16.2%

Oc1cccc(Nc2nccc(-c3ccc4ccccc4c3)n2)c1
inactive: T-47D breast 47.6% | BT-549 breast 41.3% | SW-620 colon 31.3% | MCF7 breast 25.3% | HCT-116 colon 20.6% | HCC-2998 colon 52.2% | KM12 colon 28.2%
active: MDA-MB-435 melanoma -1.27%

O=c1c2cccc3c(Nc4ccccn4)ccc(c32)c2nc3ccccc3n12
inactive: T-47D breast 46.6% | BT-549 breast 87.4% | MDA-MB-435 melanoma 99.4% | SW-620 colon 77.1% | MCF7 breast 28.7% | HCT-116 colon 65% | HCC-2998 colon 68.5% | KM12 colon 74.8%

CNc1nc(C)c(-c2nc(Nc3cccc(S(N)(=O)=O)c3)ncc2F)s1
active: T-47D breast -2.75% | BT-549 breast -17.1% | SW-620 colon 8% | MCF7 breast 1.33% | HCT-116 colon 5.28% | HCC-2998 colon 2.96% | KM12 colon 5.25%
inactive: MDA-MB-435 melanoma 17.6%

O=C(/C=C/c1cccc(Br)c1)c1ccccc1
inactive: T-47D breast 52% | BT-549 breast 76.6% | MDA-MB-435 melanoma 80.9% | SW-620 colon 69.9% | MCF7 breast 12.6% | HCT-116 colon 47.1% | HCC-2998 colon 96.4% | KM12 colon 70.9%

Oc1cc(O)c2c(=S)cc(-c3ccc(Cl)cc3)oc2c1
inactive: BT-549 breast 38.4% | MDA-MB-435 melanoma 25.9% | SW-620 colon 41.5% | HCT-116 colon 17.6% | HCC-2998 colon 57.7% | KM12 colon 38.7%
active: T-47D breast 0.614% | MCF7 breast 6.22%
